Assay [1] can be described thus: qHTS assay to test for compound auto fluorescence at 590 nm (red) in HepG2 cells (AID 720674). The method, boiled down:
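Intrinsic compound fluorescence in the red window (Ex/Em 540/590 nm) is measured in attached HepG2 cells exposed for 1 hr, DMSO vehicle as baseline, benchmarked to Rose Bengal sodium.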

Assay [2] can be described thus: qHTS assay to test for compound auto fluorescence at 535 nm (green) in HepG2 cells (AID 720675). Also: potency is read from the fitted curve at half-maximal effect.
A short description of assay [3]: qHTS assay to test for compound auto fluorescence at 460 nm (blue) in HEK293 cells (AID 720678). In outline:
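Measured: blue fluorescence (Ex 405/Em 460 nm) of compound-treated HEK293 cells, incubated overnight at 37C with 5% CO2 and scaled to triamterene equivalents.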

Assay [4] can be described thus: qHTS assay to test for compound auto fluorescence at 590 nm (red) in HEK293 cells (AID 720679). In outline:
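Using HEK293 cells at 2,000 per well, the screen added 23 nL of each compound after cell attachment and incubated overnight (37C, 5% CO2). The plate reader then captured red-label fluorescence, Ex/Em 540/590nm.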

A short description of assay [5]: qHTS assay for small molecule disruptors of the mitochondrial membrane potential - cell viability (AID 720634; calls by dose curve;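 also: human HepG2 liver cancer cells; series mostly up to about 83 µM; nearly all actives have a fitted effect of over 20% in size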). The method, boiled down:
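ATP-based luminescent viability readout (CellTiter-Glo, 30 min, room temperature) in HepG2 cells multiplexed with the m-MPI membrane potential dye; compound exposure lasted 1 hr at 37 C.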

The nature of assay [6]: qHTS assay for small molecule agonists of the p53 signaling pathway - cell viability (AID 651633; calls by dose curve; also: nearly all actives have a fitted effect of over 30% in size; also: potency is read from the fitted curve at half-maximal effect). The method, boiled down: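 p53RE-bla cells, seeded at 4,000 per well and rested 5 h at 37 C/5% CO2, received compounds in DMSO for 16 h at 37 C. CellTiter-Glo was then added, and luminescence was read after 30 min at room temperature to gauge cytotoxicity.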
Assay [7] is described as follows: qHTS assay for small molecules that induce genotoxicity in human embryonic kidney cells expressing luciferase-tagged ATAD5 - cell viability (AID 651634; calls by dose curve; also: nearly all actives have a fitted effect of over 25% in size; also: potency is read from the fitted curve at half-maximal effect). The method, boiled down:
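After 15.5 hr incubation with compound at 37C, 5% CO2, HEK293T ATAD5-luciferase cells received CellTiter-Fluor reagent; fluorescence intensity was quantified following 30 min at 37C.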

Assay [8] can be described thus: qHTS assay for small molecule disruptors of the mitochondrial membrane potential (AID 720635). Also: potency is read from the fitted curve at half-maximal effect. In outline:
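HepG2 cells (2,000/well) attached overnight at 37C, then took compound for 1 hr at 37C, 5% CO2. Mito-MPS dye was added for 30 min; fluorescence was read at 490/535 nm (monomers) and 540/590 nm (aggregates).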

Structures are written as SMILES. Records with an inconclusive call do not appear. Activity calls are given as the source filed them. Unless noted, calls follow the shape of the dose curve; as a rule, active = well fitted curve in the direction sought with a large enough effect in the repeat runs; inconclusive = weak or mixed curves; inactive = no such curve, though single readings can be large; an effect the other way counts as inactive or inconclusive. Positions of bridges follow the written chain, without caps; N, C: chain ends. Non-standard residues stand in square brackets, D forms with d. Residues, ends and D or L forms follow the SMILES beside them. *: point of attachment. X2 = CC[C@H](C)CCCCC(=O)*; Dab = NCC[C@H](N)C(=O)O

As to `Cc1ccccc1`, the Potency result in assay [1], in assay [2], in assay [3] and in assay [4] was “inactive” in each case.
For the molecule `COc1ccc(C[C@@H](C)NC[C@H](O)c2ccc(O)c(NC=O)c2)cc1`, the Potency result in assay [5], in assay [1], in assay [2], in assay [3] and in assay [4] was “inactive” in each case.
For the molecule `CO[C@H]1C[C@H](O[C@H]2[C@H](C)O[C@@H](O[C@@H]3/C(C)=C/C[C@@H]4C[C@@H](C[C@]5(C=C[C@H](C)[C@@H](C6CCCCC6)O5)O4)OC(=O)[C@@H]4C=C(C)[C@@H](O)[C@H]5OC/C(=C\C=C\[C@@H]3C)[C@]54O)C[C@@H]2OC)O[C@@H](C)[C@@H]1O`, the results for the Potency in assay [6], in assay [7] and in assay [8] were 6.68 µM (active), 13.3 µM (active) and 11.9 µM (active), respectively. For the same molecule, the Potency result in assay [1], in assay [2], in assay [3] and in assay [4] was “inactive” each time.
As to `C#C[C@]1(O)CC[C@H]2[C@@H]3CCC4=C(CCC(=O)C4)[C@H]3CC[C@@]21C`, the Potency result in assay [7], in assay [5], in assay [1], in assay [2], in assay [3] and in assay [4] was “inactive” in each case.
On to `COc1ccc(C[C@H](C)NC[C@@H](O)c2ccc(O)c(NC=O)c2)cc1`, for which the Potency result in assay [5], in assay [1], in assay [2], in assay [3] and in assay [4] was “inactive” throughout.
For the molecule `Cc1cc2nc3c(=O)[nH]c(=O)nc-3n(C[C@H](O)[C@H](O)[C@H](O)COP(=O)(O)OP(=O)(O)OC[C@H]3O[C@@H](n4cnc5c(N)ncnc54)[C@H](O)[C@@H]3O)c2cc1C`, the Potency entry in assay [6], in assay [5], in assay [1], in assay [3] and in assay [4] was “inactive” each time. Also, the Potency in assay [2] was 14.1 µM (active).
`CC1(C)C(\C=C/C=C\C=C/C=C2/N(CCCCS(=O)(=O)O)c3ccc4ccccc4c3C2(C)C)=[N+](CCCCS(=O)(=O)[O-])c2ccc3ccccc3c21`: the Potency result in assay [6], in assay [5], in assay [1], in assay [2], in assay [3] and in assay [4] was “inactive” throughout.
As for `CC(CC(c1ccccc1)c1ccccc1)NC(C)(C)C` (stereo unspecified), the Potency result in assay [6], in assay [7], in assay [5], in assay [1], in assay [2] and in assay [3] was “inactive” throughout. Besides, the Potency result in assay [4] was “inactive”.
`CC1CCCC1`: the Potency result in assay [1], in assay [2], in assay [3] and in assay [4] was “inactive” in each case.
With `O=C(CCCN1CCC(n2c(=S)[nH]c3ccccc32)CC1)c1ccc(F)cc1`, the Potency entry in assay [6], in assay [8], in assay [1], in assay [2] and in assay [3] was “inactive” throughout.
For the molecule `CC(NNC(=O)c1ccccc1)c1ccccc1` (stereo unspecified), the Potency result in assay [6], in assay [7], in assay [5], in assay [1], in assay [2] and in assay [3] was “inactive” in each case. For the same molecule, in assay [4], the Potency result was “inactive”. The Potency in assay [8] is 24.8 µM (active).
On to `NC(=O)OC[C@@H]1[C@H](NC(=O)/C(=N\OCC(=O)O)c2csc(N)n2)C(=O)N1S(=O)(=O)O`, for which the Potency result in assay [6], in assay [7], in assay [5], in assay [8], in assay [1] and in assay [2] was “inactive” each time. For the same molecule, the Potency result in assay [3] and in assay [4] was “inactive” throughout.
Regarding `CO[C@@H]1[C@@H](O[C@@H]2O[C@H](C)[C@@H](O[C@H]3C[C@@](C)(O)[C@@H](OC(=O)CC(C)C)[C@H](C)O3)[C@H](N(C)C)[C@H]2O)[C@@H](CC=O)C[C@@H](C)C(=O)/C=C/C2OC2C[C@@H](C)OC(=O)C[C@H]1OC(C)=O` (stereo partly specified), the Potency entry in assay [6], in assay [5], in assay [1], in assay [2], in assay [3] and in assay [4] was “inactive” throughout.
Take `CC[C@]1(O)CC2CN(CCc3c([nH]c4ccccc34)[C@@](C(=O)OC)(c3cc4c(cc3OC)N(C)[C@H]3[C@@](O)(C(N)=O)[C@H](O)[C@]5(CC)C=CCN6CC[C@]43[C@@H]65)C2)C1` (stereo partly specified): the Potency in assay [7] is 0.531 µM (active). Besides, the Potency entry in assay [5], in assay [1], in assay [2], in assay [3] and in assay [4] was “inactive” in each case.
For the molecule `C#C[C@]1(O)CC[C@H]2[C@@H]3CCC4=C/C(=N/O)CC[C@@H]4[C@H]3CC[C@@]21CC`, the Potency entry in assay [6], in assay [5], in assay [1], in assay [2], in assay [3] and in assay [4] was “inactive” throughout. For the same molecule, the Potency in assay [8] was 10.6 µM (active).
`CCCCC(C)(O)C/C=C/[C@H]1[C@H](O)CC(=O)[C@@H]1CCCCCCC(=O)OC` (stereo partly specified): the Potency result in assay [6], in assay [7], in assay [5], in assay [1], in assay [2] and in assay [3] was “inactive” throughout. Besides, in assay [4], the Potency entry is “inactive”.
For the molecule `CCCCCCCCCCCCCCCC(=O)OCC(COC(=O)CCCCCCCCCCCCCCC)OC(=O)CCCCCCCCCCCCCCC`, the Potency result in assay [6], in assay [7], in assay [5], in assay [8], in assay [1] and in assay [2] was “inactive” each time. For the same molecule, the Potency entry in assay [3] and in assay [4] was “inactive” throughout.
As to `CCCCCCCCCCCCCCCCSCC(COC)COP(=O)([O-])OCC[N+](C)(C)C` (stereo unspecified), the Potency entry in assay [6], in assay [7], in assay [5], in assay [1], in assay [2] and in assay [3] was “inactive” in each case. The Potency result in assay [4] is “inactive”.
Regarding `CC[C@H](C)CCCCC(=O)N[C@@H](CCN)C(=O)N[C@H](C(=O)N[C@@H](CCN)C(=O)N[C@H]1CCNC(=O)[C@H]([C@@H](C)O)NC(=O)[C@H](CCN)NC(=O)[C@H](CCN)NC(=O)[C@H](CC(C)C)NC(=O)[C@@H](CC(C)C)NC(=O)[C@H](CCN)NC1=O)[C@@H](C)O` (X2-[Dab]T[Dab][Dab][Dab][dL]L[Dab][Dab]T; lactam 4-C), the Potency result in assay [6], in assay [7], in assay [5], in assay [8], in assay [1] and in assay [2] was “inactive” throughout. In addition, the Potency result in assay [3] and in assay [4] was “inactive” each time.
`CC(C)(C)NCC(O)c1ccc(O)c(CO)n1` (stereo unspecified): the Potency result in assay [6], in assay [7], in assay [5], in assay [1], in assay [2] and in assay [3] was “inactive” each time. Also, the Potency result in assay [4] is “inactive”.
`CC1(C)S[C@@H]2[C@H](NC(=O)C3(N)CCCCC3)C(=O)N2[C@H]1C(=O)O`: the Potency entry in assay [7], in assay [5], in assay [1], in assay [2], in assay [3] and in assay [4] was “inactive” throughout.
Take `CC1(C)S[C@@H]2[C@H](NC(=O)C(N)c3ccccc3)C(=O)N2[C@H]1C(=O)OC1OC(=O)c2ccccc21` (stereo partly specified): the Potency result in assay [6], in assay [7], in assay [5], in assay [1], in assay [2] and in assay [3] was “inactive” in each case. In assay [4], the Potency entry is “inactive”.
Regarding `OCC(O)CO`, the Potency entry in assay [1], in assay [2], in assay [3] and in assay [4] was “inactive” in each case.
Take `CCC(=O)NS(=O)(=O)c1ccc(-c2c(-c3ccccc3)noc2C)cc1`: the Potency result in assay [7], in assay [5], in assay [1], in assay [2], in assay [3] and in assay [4] was “inactive” in each case.
On to `O=C(O)[C@H]1/C(=C/CO)O[C@@H]2CC(=O)N21`, for which the Potency entry in assay [6], in assay [5], in assay [8], in assay [1], in assay [2] and in assay [3] was “inactive” throughout. The Potency entry in assay [4] was “inactive”.
Take `OCCN1CCN(CC/C=C2/c3ccccc3Sc3ccc(Cl)cc32)CC1`: the Potency result in assay [6], in assay [7], in assay [5], in assay [1], in assay [2] and in assay [3] was “inactive” each time. The Potency result in assay [4] was “inactive”.
Regarding `CCCCC/C=C\C/C=C\C/C=C\CCCCC(=O)O`, the Potency result in assay [6], in assay [7], in assay [5], in assay [1], in assay [2] and in assay [3] was “inactive” each time. The Potency entry in assay [4] was “inactive”.

The values are drawn from PubChem BioAssay (Tox21).
